# Laboratory results: PubChem BioAssay AID777 (Sanford-Burnham Center for Chemical Genomics, 2007)
# The whole screen tested about 96,000 compounds, of which about 19,000 (20%) were called active. Not all results are given here. Values without a mark were called inactive.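 Rule for the calls: active = blocking of liver enzyme CYP2C9 beyond about 50% at 5 µM (limit read from the data); inactive = the rest.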
# Biological target: Cytochrome P450 2C9 (Homo sapiens) (UniProt P11712)
# Test: blockers of cytochrome P450 2C9 activity – biochemical, luminescence, ADME assay, primary screen (AID 777)
# Conditions: CYP2C9 Supersomes, luciferin-H conversion, at 5 µM, hits give high values
# Sequence of Cytochrome P450 2C9 (Homo sapiens) (P11712 whole entry, looked up): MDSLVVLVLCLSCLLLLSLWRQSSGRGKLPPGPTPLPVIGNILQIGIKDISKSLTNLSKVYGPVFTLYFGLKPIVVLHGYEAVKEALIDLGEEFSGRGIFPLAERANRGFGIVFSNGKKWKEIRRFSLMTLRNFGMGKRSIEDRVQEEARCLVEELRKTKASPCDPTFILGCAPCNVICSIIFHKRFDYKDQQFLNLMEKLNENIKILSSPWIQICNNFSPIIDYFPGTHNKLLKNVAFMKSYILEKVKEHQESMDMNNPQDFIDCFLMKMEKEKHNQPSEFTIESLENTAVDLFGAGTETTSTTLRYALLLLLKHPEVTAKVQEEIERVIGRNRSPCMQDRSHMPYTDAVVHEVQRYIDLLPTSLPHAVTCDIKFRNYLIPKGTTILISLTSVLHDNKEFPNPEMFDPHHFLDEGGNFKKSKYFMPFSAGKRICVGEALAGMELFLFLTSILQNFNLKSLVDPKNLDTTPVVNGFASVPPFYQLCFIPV
row,Structure (SMILES),inhibition
1,O=S(=O)(c1ccc2ccccc2c1)N1CCN(S(=O)(=O)N2CCOCC2)CC1,-53.6%
2,CC(=O)C1C(c2ccc(Cl)cc2)NC(=O)NC1(O)C(F)(F)F (centres undefined),-9.5%
3,Cc1nc2nc(COc3ccccc3)[nH]n2c(=O)c1Cc1ccccc1,17.5%
4,C=CCOc1ccc(/C=N/n2cncn2)cc1OC,57.5% (active)
5,Cc1ccc(C(=O)c2c(NC(=O)c3ccncc3)sc3c2CCCC3)cc1,67.8% (active)
6,C=CCn1c(SCCOc2ccc(OC)cc2)nnc1C(NC(=O)c1ccc(OC)cc1)C(C)C (centres undefined),58.8% (active)
7,O=C(Nc1sc2c(c1-c1nc3ccccc3[nH]1)CCCC2)C1CC1,40.5%
8,CCC(C)NC(=O)N[C@@H](CCSC)C(=O)O (some centres undefined),8.8%
9,Cc1ccc(C(=O)NCC2CCCO2)o1 (centres undefined),2.8%
10,Fc1ccc(N2CCN(Cc3cnc(Oc4ccc(Br)cc4)s3)CC2)cc1,19.7%
11,O=C(NCc1cccs1)C1CCN(S(=O)(=O)c2ccc3c(c2)OCCO3)CC1,-174%
12,CCOc1cc(C(=S)N2CCOCC2)ccc1O,-10.2%
13,Cc1cc(C=O)c(C)n1-c1ccc(NC2CCCCC2)c([N+](=O)[O-])c1,15.9%
14,O=[N+]([O-])c1ccccc1NCc1ccc(Cl)cc1,18%
15,Cc1ncc(CC(=O)n2cc(C(=O)c3cc(Cl)ccc3O)cn2)s1,81.1% (active)
16,CCOc1cc(S(=O)(=O)NCc2ccc3c(c2)OCO3)ccc1F,61% (active)
17,CCCC(=O)C1=C(N(C)c2ccccc2)CC(C)(C)C(C(=O)OC)C1=O (centres undefined),13.7%
18,Cc1cc(=O)[nH]c(SCc2cc(Cl)ccc2OC(F)F)n1,76.4% (active)
19,CC(=O)Nc1ccc(S(=O)(=O)Nc2ccc(N3CCOCC3)c(F)c2)cc1,50% (active)
20,O=S(=O)(c1ccc(Br)cc1)n1ccc2ccccc21,-2.4%
21,O=C(O)CCC(=O)Nc1ccc(N2CCOCC2)cc1,3.7%
22,Cc1ccc(-n2ncc3c(=O)[nH]cnc32)c(C)c1,2.5%
23,CCCc1ccc(OCC(=O)NNC(=S)NC(=O)c2ccco2)cc1,65.8% (active)
24,Cc1ccc(-n2c(C)cc(/C=C(\C#N)C(=O)NCC3CCCO3)c2C)cc1 (centres undefined),13.8%
25,COc1ccc(NC(=O)CN(C)S(=O)(=O)c2ccccc2)cc1OC,21.2%

row,Structure (SMILES),inhibition
1,CC(C)CNC(=O)CC(c1ccccc1)c1c(O)ccc2ccccc12 (centres undefined),71.2% (active)
2,O=c1[nH]c(-c2cccs2)nc2ccccc12,3.1%
3,CCOC(=O)c1cc2c(ccn2C)n1CC(=O)N1CCC(C)CC1,29.1%
4,N#CCSc1nc2ccccc2c(=O)n1-c1ccccc1,30.4%
5,Fc1ccc(-c2nnc(CSc3nnc(-c4ccc5c(c4)OCO5)o3)o2)cc1,-13.3%
6,COC(=O)c1sc(=S)n(-c2ccc(Cl)cc2)c1C,40.2%
7,C=CCN(N=Nc1cccc([N+](=O)[O-])c1)c1cccc([N+](=O)[O-])c1,46.4%
8,CCCNC(=O)c1ccccc1NC(=O)CSCc1ccc(OC)cc1,15.3%
9,COCCCn1c(SCc2cccc(OC)c2)nc2cc(OC)c(OC)cc2c1=N,71.3% (active)
10,CCN(CC)S(=O)(=O)c1ccc2c3c(cccc13)C(=O)S2,-46.8%
11,Cc1ccc2nc(/C(C#N)=C\c3ccc(OC(=O)c4cccs4)cc3)[nH]c2c1,81.3% (active)
12,COC(=O)c1sccc1NC(=O)CCC1CCCC1,-11.7%
13,CC(=O)Nc1ccc(C(=O)CSc2nnc(Cc3ccccc3)o2)cc1,33.3%
14,CCOC(=O)N1CCN(S(=O)(=O)c2ccc(C(=O)Nc3ccc(F)cc3F)cc2)CC1,18.7%
15,COc1ccc(CC(NC(C)=O)C(=O)NC2CCN(C(=O)Nc3ccc(C#N)cc3)CC2)cc1OC (centres undefined),9.3%
16,Cc1ccc2[nH]c(=O)c(CN(CCCN(C)C)C(=O)Nc3cccc(Cl)c3)cc2c1,1.4%
17,Cc1ccccc1C(=O)Nc1cccc(-c2nnc(SCC(=O)O)n2C)c1,-11.4%
18,O=C(c1ccc(F)cc1)c1c[nH]c(C(=O)NCc2cccnc2)c1,45.9%
19,C=CCNC(=O)c1sc(SC)cc1-c1ccc(Cl)cc1,64% (active)
20,COC(=O)C(C)Oc1ccc2c(-c3cccc([N+](=O)[O-])c3)cc(=O)oc2c1 (centres undefined),28.8%
21,O=C(NCC12CC3CC(C1)CC(CNC(=O)N1CCCC1)(C3)C2)N1CCCC1,-12.3%
22,COc1ccc(N2CCN(C(c3cc4ccc(C)cc4[nH]c3=O)c3nnnn3C3CCCC3)CC2)cc1 (centres undefined),75.7% (active)
23,C=CCSc1nc2c(c(=O)[nH]1)C(C(C)C)C(C#N)=C(N)O2 (centres undefined),17.7%
24,O=C(Nc1nc2ccc(S(=O)(=O)N3CCCC3)cc2s1)C1CCCO1 (centres undefined),46.1%
25,CCOC(=O)c1c(NC(=O)/C=C/c2ccco2)sc(C)c1C,-4%

row,Structure (SMILES),inhibition
1,CCSc1nnc(NC(=O)Cc2ccccc2OC)s1,42.4%
2,COc1cc(/C=N/NC(=O)Nc2ccccc2)ccc1OCCOc1ccccc1C,11.2%
3,Cc1nonc1OCCn1nnnc1N,6.3%
4,COc1ccc(CN(Cc2ccco2)S(=O)(=O)c2ccc(S(=O)(=O)N3CCCC3)cc2)cc1,39.9%
5,Cc1cc(=O)oc(C)c1C(=O)Nc1cnc2ccccc2c1,10.5%
6,Cc1ccc(S(=O)(=O)N2CCCC2C(=O)NCc2ccco2)cc1 (centres undefined),-48.4%
7,COCCCNC(=O)c1ccc2c(c1)ncn2-c1ccccc1OC,-38.2%
8,CC1(C)Oc2ccc3ccc(=O)oc3c2/C(=C/NCCO)C1=O,4.1%
9,O=S(=O)(NCc1ccccn1)c1ccc(F)cc1,-1.3%
10,COc1ccc(-c2c3c(=O)n(C)c(=O)n(C)c3cn2NC(C)=O)cc1,1.5%
11,CC(C)(C)c1ccc(OC2=CS(=O)(=O)c3ccccc32)cc1,79% (active)
12,Cc1ccc(C2=NN(C)c3nc4ccccc4n3C2)cc1,6.9%
13,CCN(c1ccccc1)S(=O)(=O)c1ccc(N)cc1,-137%
14,O=C(Nc1nn(Cc2ccccc2F)cc1Br)c1cccs1,8%
15,Cc1nc(NC(CC(C)C)C(=O)O)c2nc(C)oc2n1 (centres undefined),15.1%
16,COC(=O)[C@H](C(C)C)n1c(C)c(C(C)=O)c(C(C)=O)c1C,7%
17,CSc1nc2ccccc2cc1/C=C(\C#N)c1ccc(Cl)cc1Cl,7.6%
18,CC/C(C)=N/Nc1nc2sc3c(c2c(=O)[nH]1)CC(C)(C)OC3,30.9%
19,O=C(C1CCN(S(=O)(=O)Cc2ccccc2)CC1)N1CCCc2ccccc21,51.8% (active)
20,COc1ccc(S(=O)(=O)N(C)CC(=O)Nc2ccc3c(c2)OCCO3)cc1OC,27.4%
21,CN(C)/C=C/C(=O)c1ccccc1F,14.6%
22,CCOc1ccc(NC(=O)N2CCN(CC)CC2)cc1,-0.2%
23,Nc1nnc(SCCN2C(=O)c3ccccc3S2(=O)=O)s1,-0.2%
24,O=C(NCCCN1CCN(Cc2ccccc2)CC1)C1CCN(S(=O)(=O)N2CCCC2)CC1,1.8%
25,CCOc1cccc(C(=O)Nc2cccnc2)c1,4.7%

row,Structure (SMILES),inhibition
1,COc1ccc(OC)c(CNC(=O)C2CCCN(c3nc4ccccc4o3)C2)c1 (centres undefined),44.8%
2,COC(=O)c1c(NC(=O)c2cccs2)sc2c1CCCC2,58.4% (active)
3,NC(N)=N/N=C/c1ccc(OCc2ccc(Cl)cc2Cl)cc1,-11.8%
4,CCC(C)(C(=O)NC1CCCC1)N(C(=O)CNC(C)=O)c1ccc(C)cc1 (centres undefined),2.8%
5,CCS(=O)(=O)N1CCCC(C(=O)NCc2ccc(C)cc2)C1 (centres undefined),6.9%
6,Cc1nc2ccccc2c(-c2ccccc2)c1C(=O)c1ccccc1,19.7%
7,CCc1c(C)nc2cc(C)[nH]n2c1=O,16.4%
8,Cc1nc2ccc(NC(=O)C(F)(F)F)cc2o1,4.8%
9,CCC(=O)NC(Nc1cc(C)ccn1)(C(F)(F)F)C(F)(F)F,23.8%
10,COc1ccc(C(=O)Nc2ccccc2C(=O)N/N=C/c2ccccc2OC)cc1,-11.9%
11,CCOc1ccc(C(CC(=O)O)NC(=O)COc2ccccc2)cc1 (centres undefined),5.2%
12,N=c1ccn(CC(=O)NC(N)=O)c2ccccc12,-0.4%
13,COc1cc2ccccc2cc1C(=O)Nc1ccc(S(=O)(=O)Nc2cc(C)on2)cc1,3.1%
14,O=C1c2ccccc2C(Nc2ccc3c(c2)OCCO3)N1Cc1ccco1 (centres undefined),64% (active)
15,CCCC(C(=O)N1CCOCC1)N1C(=O)C2C3C=CC(C3)C2C1=O (centres undefined),-2.2%
16,O=C(NCc1ccccc1)C1CCCN(S(=O)(=O)c2cccs2)C1 (centres undefined),81.9% (active)
17,COCCn1nnnc1CN1CCC(NC(=O)Nc2cccc(OC)c2)CC1,-12.7%
18,COc1ccc2c(c1)SC(C)CC2=O (centres undefined),12.7%
19,Cc1ccc(Nc2nc(CSc3nnnn3-c3ccccc3)cc(=O)[nH]2)cc1,42.5%
20,COc1ccccc1Cn1c(=S)[nH]c2cc(C(=O)N3CCN(C)CC3)ccc2c1=O,-2.6%
21,Cc1nn(Cc2ccc(Cl)c(Cl)c2)c(C)c1NC(=O)c1cc(C2CC2)on1,96.7% (active)
22,CN(c1ccc(C(=O)NCCC2=CCCCC2)cc1)S(C)(=O)=O,-11.3%
23,CCNC(=O)NC(=O)C(C)OC(=O)c1cc(S(=O)(=O)N2CCCCCC2)ccc1OC (centres undefined),98.5% (active)
24,COC(=O)c1ccc(C2CC(=O)Nc3cc(OC)c(OC)cc32)cc1 (centres undefined),30.2%
